Screening results deposited in PubChem BioAssay by several laboratories.
Shown are actives, neighbours in structure and some others; about 2.2% of the full set was active somewhere.
PTPN22 inh 2 = blocks human PTPN22 phosphatase activity | Q9Y2R2 | recombinant LYP catalytic domain, DiFMUP fluorescence | inhibition, % at 2 µM | 96,000 compounds, 0.21% hits;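 active = inhibition at 2 µM at or above a set limit, the screen mean plus 3 SD, cut at about 24% in these data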
LYP act = activators of human LYP (PTPN22) phosphatase | Q9Y2R2 | 96,000 compounds, 0.11% hits | activation, % at 2 µM | recombinant LYP, DiFMUP fluorescence; 0 = plate median, 100 = signal doubled;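 active = activation at 2 µM above a set limit, the mean plus 5 SD, cut at about 37% in these data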
MRP resist rev = compounds reversing MRP-mediated drug resistance; differential viability (reversal), % at 10 µM; 85,000 compounds, 0.04% hits; H69AR cells + 2 uM doxorubicin, CellTiter-Glo, 72 h; AID 602;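 active = viability drop by adding the cancer drug above about 55%, with treated viability meeting a 40% cutoff, limit read from the data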;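 also: larger differential means the compound sensitizes cells more to doxorubicin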
MRP-1 activ = activators of MRP-1 | H69AR cells + doxorubicin, viability rescue, CellTiter-Glo | viability increase, % at 10 µM | 140,000 compounds, 0.61% hits | AID 799;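 active = viability gain under doxorubicin at or above a set limit, the compound median plus 3 SD, cut at about 4.7% in these data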;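 also: MRP-1 overexpressing cells given doxorubicin 25 µM after compound pretreatment; 18-22 h compound pretreatment then 72 h with doxorubicin before readout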
PLAP act = activates human placental alkaline phosphatase; P05187; purified PLAP enzyme, luminescent substrate read-out; active compounds read high; activation fold at 20 µM; 96,000 compounds, 1.2% hits; AID 696; in the data active = activation fold above about 2
FAK inh = inhibitors of human focal adhesion kinase. Q05397. biochemical FAK kinase activity assay. inhibition, %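 (tested at 7 µM)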. 97,000 compounds, 0.84% hits; in the data active = inhibition above about 19%
Each line names hits and unclear results; the compound was inactive in the other large screens.

O=C(Nc1ccc2nc(-c3ccccn3)[nH]c2c1)C1CCCCC1	PLAP act 2.3
Cc1ccc(C(O)c2nc3ccccc3n2C(C)C)cc1 (stereo not given)	PLAP act 2.6
COCCNC(=O)c1c(N)n(-c2ccccc2)c2nc3ccccc3nc12	none
CN1C(=O)c2ccc(NC(=S)NC(=O)C(C)(C)C)cc2C1=O	none (no result: PTPN22 inh 2, LYP act, MRP resist rev, PLAP act, FAK inh)
COc1ccccc1NC(=O)CSc1c2c(nc3ccccc13)CCC2	none (no result: PTPN22 inh 2, LYP act, MRP resist rev, PLAP act, FAK inh)
CCOC(=O)c1c(C)n(C)c2ccc(OC)c(NC(=O)CN3CCN(C4CCCCC4)CC3)c12	PLAP act 2
Cn1c(=O)c2c(ncn2CC(=O)N/N=C/c2ccc(Br)s2)n(C)c1=O	none (no result: PTPN22 inh 2, LYP act, MRP resist rev, PLAP act, FAK inh)
O=C(NCCc1ccccc1)C(NS(=O)(=O)c1cccc2nsnc12)c1ccccc1 (stereo not given)	none (no result: PTPN22 inh 2, LYP act, PLAP act, FAK inh)
CC(C)Cn1c2c(c(O)c(C(=O)Nc3nccs3)c1=O)CCCC2	MRP-1 activ 5.7
Cc1ccccc1-n1c(C)nnc1SCC(=O)N1CCc2ccccc2C1	none (no result: PTPN22 inh 2, LYP act, MRP resist rev, PLAP act, FAK inh)
O=C1CC(c2ccccc2)c2cc(O)ccc2O1 (stereo not given)	MRP-1 activ 5.1 (no result: PTPN22 inh 2, LYP act, MRP resist rev, PLAP act, FAK inh)
Cc1nc2cc(-c3ccc(Cl)cc3)nn2c(C)c1CCC(=O)NC(C)c1ccc2c(c1)OCCO2 (stereo not given)	MRP-1 activ 5.5 (no result: PTPN22 inh 2, LYP act, MRP resist rev, PLAP act, FAK inh)
CCOC(=O)C1CCCN(C(=O)CN2C(=O)/C(=C/c3ccc(OC)cc3)Oc3ccccc32)C1 (stereo not given)	none (no result: PTPN22 inh 2, LYP act, MRP resist rev, PLAP act, FAK inh)
COc1cc(C2Nn3c(nnc3-c3ccccc3OC)S2)ccc1O (stereo not given)	none (no result: PLAP act)
COc1ccc(-c2nnn(CC(=O)N3CCOCC3)n2)cc1	none
N=C1C(c2nc3ccccc3c(=O)[nH]2)=C(O)CN1c1ccccc1	PLAP act 2.2 (no result: MRP resist rev)
CCOC(=O)c1ccc(NC(=O)C2CCN(C(=O)c3ccc(OC)c(OC)c3)CC2)cc1	MRP-1 activ 11 (no result: PLAP act)
O=c1c2c(nc3cc(-c4ccc(F)cc4)[nH]n13)CCCC2	none
COc1ccc(C(=O)Nc2ccc(S(=O)(=O)Nc3nccnc3OC)cc2)cc1	MRP-1 activ 6.2 (no result: MRP resist rev)
COc1ccc(-c2[nH]ncc2/C=N\NS(=O)(=O)c2ccc(Cl)cc2)cc1	none (no result: MRP resist rev)
CC1(C)C(=O)NCCN1C(=O)CCC(=O)O	none (no result: PLAP act)
O=c1[nH]c(-c2ccccn2)nc2ccccc12	PLAP act 2.4
CCOc1ccc(N(CC(=O)Nc2ccccc2C(=O)NCc2ccco2)S(C)(=O)=O)cc1	PTPN22 inh 2 41
CCOc1ccc(C(=O)N/N=C/c2ccccc2[N+](=O)[O-])cc1	none (no result: PTPN22 inh 2, LYP act, MRP resist rev, PLAP act, FAK inh)
CN(C)S(=O)(=O)c1cc(NC(=O)COC(=O)c2ccc3c(c2)OCO3)ccc1Cl	none (no result: PTPN22 inh 2, LYP act, MRP resist rev, PLAP act, FAK inh)
N#C/C(=N\Nc1ccccc1F)C(=N)N1CCCCC1	MRP-1 activ 8.2 (no result: PLAP act)
COc1ccc(NC(=S)N2C3CCC2CC(NC(=O)NC24CC5CC(CC(C5)C2)C4)C3)c(OC)c1 (stereo not given)	PLAP act 2.5 (no result: MRP resist rev)
CC1CCN(CCCNC(=O)c2ccc(CS(=O)(=O)Cc3ccccc3F)o2)CC1	none (no result: PLAP act)
Cc1ccc2[nH]c3c(N4CCN(Cc5ccccc5)CC4)ncnc3c2c1	PLAP act 2
CSc1nc(SCC(=O)NCc2ccco2)c2c3c(sc2n1)CN(C)CC3	FAK inh 22 (no result: PLAP act)
Cc1ccc(C2CC(=O)Oc3cc(O)ccc32)cc1 (stereo not given)	none (no result: PTPN22 inh 2, LYP act, MRP resist rev, PLAP act, FAK inh)
CCSc1nc2cc(C(=O)OC)ccc2c(=O)n1CC	none (no result: MRP resist rev, PLAP act)
CCCCCCN1CC(O)=C(c2nc3ccccc3[nH]2)C1=N	none (no result: PTPN22 inh 2, LYP act, FAK inh)
O=c1oc2ccccc2c(Nc2ccc(O)cc2)c1[N+](=O)[O-]	none
CCCCn1c(CN(Cc2ccccc2)Cc2ccccc2)nc2c1c(=O)n(C)c(=O)n2C	none (no result: MRP-1 activ, PLAP act)
O=C(Nc1nnc(C2CC2)o1)c1ccc(S(=O)(=O)N2CCCc3ccccc32)cc1	PLAP act 2.5 (no result: FAK inh)
c1ccc(-c2nc3ccccc3[nH]2)nc1	none (no result: PTPN22 inh 2, LYP act, MRP resist rev, PLAP act, FAK inh)
O=C(c1ccc(Cl)c(S(=O)(=O)N2CCOCC2)c1)N1CCN(Cc2ccccc2)CC1	none (no result: PLAP act)
COc1ccc(N2CCN(C(=O)CCCn3c(=O)[nH]c4cc(Cl)ccc4c3=O)CC2)cc1	PLAP act 2
COCCCNc1ncnc2c1[nH]c1ccccc12	PTPN22 inh 2 34 (no result: MRP resist rev)
O=C(c1ccc(S(=O)(=O)c2cccc(Cl)c2)c([N+](=O)[O-])c1)N1CCN(Cc2ccccc2)CC1	none (no result: PTPN22 inh 2, LYP act, MRP resist rev, PLAP act, FAK inh)
